PubChem BioAssay
Calls of active or inactive are those of the source. Unless noted, no rule for the calls is given here.

Assays:
[1] = compounds binding Alexa647 anti-His antibody – biochemical, small-molecule microarray, 635 nm fluorescence, artefact control for SMM control protein annotation, primary screen (AID 1128); settings: higher = more signal;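 also: score merges feature fluorescence with signal-to-noise for each printed compound spot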
[2] = system: Human papillomavirus type 1a E7 protein (residues 1-88); experiment: HPV1a E7 small-molecule binders, primary screen, biochemical, small-molecule microarray, residues 1-88, 635 nm (AID 1129); settings: small-molecule microarray binding, fluorescence 635 nm; higher = more signal
[3] = molecular target: Focal adhesion kinase 1 (Homo sapiens) (UniProt Q05397); experiment: PTK2 protein binding on printed compound slides – biochemical, small-molecule microarray, 635/667 nm fluorescence, BSA, DTT, primary screen (AID 1130); settings: 635 nm fluorescence, higher = more signal;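 also: composite of spot emission at 667 nm and signal to noise over triplicate slides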
[4] = system: Fibrinogen (Alexa647-labelled); experiment: Alexa647-fibrinogen binding to printed small molecules – biochemical, small-molecule microarray, 635/667 nm fluorescence, artefact control for SMM control-protein annotation, profiling panel (AID 1131); settings: fibrinogen-A647 binding fluorescence, higher = more signal;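 also: z-score merges 667 nm fluorescence with per-spot signal-to-noise over triplicate slides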
[5] = molecular target: Follistatin (Homo sapiens) (UniProt P19883); experiment: FST protein binding to printed compounds – biochemical, small-molecule microarray, 635/667 nm fluorescence, primary screen (AID 1132); settings: 635 nm fluorescence, higher = more signal
[6] = molecular target: Fibroblast growth factor 2 (Homo sapiens) (UniProt P09038); experiment: basic fibroblast growth factor binding to printed compounds – biochemical, small-molecule microarray, 635/667 nm fluorescence, primary screen (AID 1133); settings: FGF2, fluorescence 635/667, higher = more signal
[7] = JC-1 mitochondrial potential readout, lung cancer cells – cell-based, A549, JC-1 fluorescence, basal, 24 h, 100 nL, profiling panel (AID 1138); settings: higher = more signal;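 also: A549 lung adenocarcinoma cells under basal conditions with no added stimulus; test concentration not given here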
Lefty1 = Lefty1 protein binding to printed compounds – biochemical, small-molecule microarray, 635/667 nm fluorescence, primary screen (AID 1139); settings: fluorescence 635/667, higher = more signal
[8] = system: wheat germ agglutinin (Triticum aestivum), Alexa647-labelled; experiment: Alexa647-WGA lectin binding to printed small molecules – biochemical, small-molecule microarray, 635/667 nm fluorescence, artefact control for SMM control-protein annotation, profiling panel (AID 1140); settings: WGA-A647 binding, 635 nm fluorescence, higher = more signal;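 also: score merges 667 nm feature emission with signal to noise over triplicate slides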
[9] = molecular target: Luciferin 4-monooxygenase (Photinus pyralis) (UniProt P08659); experiment: inhibition of purified Photinus pyralis luciferase – biochemical, luminescence, purified enzyme, 2006 set, primary screen (AID 1141); settings: purified firefly luciferase, SteadyGlo luminescence, 30 min; higher = more signal, called active from +8 up or from −8 down;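 also: cell-free assay with purified firefly luciferase at 100 ng per well in PBS; test concentration not given here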
[10] = system: Wnt5a (protein binding on small-molecule microarray); experiment: small molecules binding Wnt5a protein – biophysical, small-molecule microarray, 635/667 nm fluorescence, primary screen (AID 1142); settings: 635 nm fluorescence, higher = more signal;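 also: fluorescence read at 667 nm with signal to noise per printed feature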
[11] = ATP-based viability of Huh7 replicon cells – cell-based, CellTiter-Glo luminescence, basal, 48 h, cytotoxicity control for HCV replication inhibitor project, primary screen (AID 1143); settings: higher = more signal, called active from +8 up or from −8 down;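 also: Huh7 hepatoma cells carrying a hepatitis C replication reporter with no stimulus; test concentration not given here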
[12] = Pseudomonas biofilm growth suppression – PAO1 strain, BacTiter-Glo luminescence, LB-PBS, primary screen (AID 1144); settings: P. aeruginosa PAO1 biofilm, 12 h, higher = more signal
[13] = basal CRE-LacZ reporter activity in PC12 – cell-based, unstimulated, primary screen (AID 1145); settings: no forskolin, luminescence, 4.5 h, higher = more signal, called active from +8 up or from −8 down
[14] = forskolin-driven CRE-LacZ activity in PC12 – cell-based, CRE-LacZ reporter, forskolin-stimulated, primary screen (AID 1146); settings: luminescence, 4.5 h, higher = more signal, called active from +8 up or from −8 down;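 also: PC12 cells with 6xCRE LacZ reporter stimulated by forskolin 10 µM; beta-galactosidase reporter signal reflecting CREB driven transcription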
[15] = molecular target: Streptavidin (Streptomyces avidinii) (UniProt P22629); experiment: compounds binding control protein streptavidin – biophysical, small-molecule microarray, 635/667 nm fluorescence, artefact control for SMM compound annotation, primary screen (AID 1147); settings: higher = more signal;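 also: signal reflects streptavidin binding to arrayed compounds as a control protein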
[16] = probe aInhba binding on compound microarray – biochemical, small-molecule microarray, 635/667 nm fluorescence, primary screen (AID 1148); settings: higher = more signal;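 also: score merges 667nm spot fluorescence with signal-to-noise for antibody binding to printed compounds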
Torsin-1A (Homo sapiens) [17] = molecular target: Torsin-1A (Homo sapiens) (UniProt O14656); experiment: TOR1A wild-type binding on microarray – cell lysate, small-molecule microarray, lysate, 635/667 nm, primary screen (AID 1149); settings: COS7 hTOR1A-WT lysate, 635 nm fluorescence, higher = more signal
Torsin-1A (Homo sapiens) [18] = molecular target: Torsin-1A (Homo sapiens) (UniProt O14656); experiment: torsin A mutant lysate binding on microarrays – cell lysate, small-molecule microarray, COS7 lysate, 635/667 nm fluorescence, primary screen (AID 1150); settings: COS7 hTOR1A mutant lysate, 635 nm fluorescence, higher = more signal;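 also: score pools 667 nm emission and signal to noise measuring lysate protein binding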
[19] = system: Sonic hedgehog protein (Shh); experiment: Sonic hedgehog microarray binding compounds – biochemical, small-molecule microarray, 635/667 nm fluorescence, primary screen (AID 1151); settings: 635 nm fluorescence, higher = more signal;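 also: Shh protein binding to compounds spotted on small-molecule microarray slides; score combines spot fluorescence intensity with signal-to-noise across triplicate slides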

Sequence of Luciferin 4-monooxygenase (Photinus pyralis) (P08659 whole entry, looked up): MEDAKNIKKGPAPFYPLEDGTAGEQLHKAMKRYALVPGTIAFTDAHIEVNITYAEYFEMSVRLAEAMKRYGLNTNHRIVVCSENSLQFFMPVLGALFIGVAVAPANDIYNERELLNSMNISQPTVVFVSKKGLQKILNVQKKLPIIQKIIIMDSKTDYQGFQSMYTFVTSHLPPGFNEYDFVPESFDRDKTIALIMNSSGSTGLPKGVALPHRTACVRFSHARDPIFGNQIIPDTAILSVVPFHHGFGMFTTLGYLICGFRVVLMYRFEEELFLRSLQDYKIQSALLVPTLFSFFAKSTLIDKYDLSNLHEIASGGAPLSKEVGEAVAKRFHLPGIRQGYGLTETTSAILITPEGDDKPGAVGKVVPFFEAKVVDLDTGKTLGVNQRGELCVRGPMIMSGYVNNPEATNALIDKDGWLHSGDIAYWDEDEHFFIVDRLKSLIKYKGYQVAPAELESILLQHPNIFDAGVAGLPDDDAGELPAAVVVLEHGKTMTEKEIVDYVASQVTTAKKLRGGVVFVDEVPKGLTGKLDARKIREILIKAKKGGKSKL
Sequence of Streptavidin (Streptomyces avidinii) (P22629 whole entry, looked up): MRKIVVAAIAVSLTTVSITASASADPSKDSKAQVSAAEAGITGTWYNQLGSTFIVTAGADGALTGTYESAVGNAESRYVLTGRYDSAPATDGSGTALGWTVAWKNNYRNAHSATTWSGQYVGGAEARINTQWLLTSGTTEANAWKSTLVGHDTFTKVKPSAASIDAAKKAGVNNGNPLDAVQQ
Sequence of Follistatin (Homo sapiens) (P19883 whole entry, looked up): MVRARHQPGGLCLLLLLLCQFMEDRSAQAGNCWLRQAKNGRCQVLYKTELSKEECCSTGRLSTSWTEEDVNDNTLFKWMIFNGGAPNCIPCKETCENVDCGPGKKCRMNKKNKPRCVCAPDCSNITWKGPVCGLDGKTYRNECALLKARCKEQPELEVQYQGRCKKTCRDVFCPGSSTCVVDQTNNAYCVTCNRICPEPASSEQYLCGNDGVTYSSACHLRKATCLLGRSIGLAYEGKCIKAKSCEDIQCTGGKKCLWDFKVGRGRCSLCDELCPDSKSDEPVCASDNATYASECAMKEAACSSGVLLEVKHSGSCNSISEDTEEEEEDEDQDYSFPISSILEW
Sequence of Focal adhesion kinase 1 (Homo sapiens) (Q05397 whole entry, looked up): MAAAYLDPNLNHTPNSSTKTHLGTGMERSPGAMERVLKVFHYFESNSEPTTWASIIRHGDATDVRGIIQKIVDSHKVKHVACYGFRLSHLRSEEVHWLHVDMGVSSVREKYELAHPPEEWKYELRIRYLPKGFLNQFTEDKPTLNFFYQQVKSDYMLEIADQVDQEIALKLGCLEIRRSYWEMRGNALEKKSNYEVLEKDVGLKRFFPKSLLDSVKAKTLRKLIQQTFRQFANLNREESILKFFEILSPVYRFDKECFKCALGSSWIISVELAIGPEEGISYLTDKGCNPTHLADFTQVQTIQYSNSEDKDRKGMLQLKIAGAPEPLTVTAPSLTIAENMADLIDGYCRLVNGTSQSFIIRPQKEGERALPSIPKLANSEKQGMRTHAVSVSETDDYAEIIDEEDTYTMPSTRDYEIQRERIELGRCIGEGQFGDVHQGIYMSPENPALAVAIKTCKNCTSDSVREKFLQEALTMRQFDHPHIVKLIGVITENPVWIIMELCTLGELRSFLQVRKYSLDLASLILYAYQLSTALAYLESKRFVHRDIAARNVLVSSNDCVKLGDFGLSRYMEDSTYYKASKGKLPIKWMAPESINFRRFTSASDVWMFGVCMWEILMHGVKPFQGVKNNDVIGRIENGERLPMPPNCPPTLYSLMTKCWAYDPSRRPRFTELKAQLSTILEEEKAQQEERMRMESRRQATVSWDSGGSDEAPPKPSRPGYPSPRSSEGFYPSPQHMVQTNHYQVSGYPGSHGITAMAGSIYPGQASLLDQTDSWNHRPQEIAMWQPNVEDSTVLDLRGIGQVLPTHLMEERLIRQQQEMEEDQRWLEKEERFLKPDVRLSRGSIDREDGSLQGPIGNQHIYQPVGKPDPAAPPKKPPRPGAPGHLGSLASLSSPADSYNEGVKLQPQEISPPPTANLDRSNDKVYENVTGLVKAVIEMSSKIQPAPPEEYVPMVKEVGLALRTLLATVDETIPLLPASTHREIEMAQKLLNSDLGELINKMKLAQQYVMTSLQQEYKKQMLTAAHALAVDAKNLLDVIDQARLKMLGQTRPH
Sequence of Torsin-1A (Homo sapiens) (O14656 whole entry, looked up): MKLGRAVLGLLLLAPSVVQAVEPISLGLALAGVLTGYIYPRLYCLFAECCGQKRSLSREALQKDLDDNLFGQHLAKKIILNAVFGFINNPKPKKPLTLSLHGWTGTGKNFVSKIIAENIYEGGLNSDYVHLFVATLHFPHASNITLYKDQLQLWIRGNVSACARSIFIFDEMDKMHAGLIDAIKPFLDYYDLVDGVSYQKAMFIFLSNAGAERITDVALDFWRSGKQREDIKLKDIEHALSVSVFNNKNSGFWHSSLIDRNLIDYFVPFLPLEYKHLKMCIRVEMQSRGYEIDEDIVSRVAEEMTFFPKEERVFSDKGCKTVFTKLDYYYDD
Sequence of Fibroblast growth factor 2 (Homo sapiens) (P09038 whole entry, looked up): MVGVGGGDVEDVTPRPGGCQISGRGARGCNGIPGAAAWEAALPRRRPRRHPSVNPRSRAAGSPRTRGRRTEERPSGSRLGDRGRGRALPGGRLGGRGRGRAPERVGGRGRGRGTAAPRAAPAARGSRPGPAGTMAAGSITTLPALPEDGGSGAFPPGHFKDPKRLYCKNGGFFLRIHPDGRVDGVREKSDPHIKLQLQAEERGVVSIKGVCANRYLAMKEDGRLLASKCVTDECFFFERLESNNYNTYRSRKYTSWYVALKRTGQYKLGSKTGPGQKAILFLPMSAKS

| Structure (SMILES) | composite z-score [1] | composite z-score [2] | composite z-score [3] | composite z-score [4] | composite z-score [5] | composite z-score [6] | z-score [7] | composite z-score (Lefty1) | composite z-score [8] | z-score [9] | composite z-score [10] | z-score [11] | z-score [12] | z-score [13] | z-score [14] | composite z-score [15] | composite z-score [16] | composite z-score (Torsin-1A (Homo sapiens) [17]) | composite z-score (Torsin-1A (Homo sapiens) [18]) | composite z-score [19] |
| --- | --- | --- | --- | --- | --- | --- | --- | --- | --- | --- | --- | --- | --- | --- | --- | --- | --- | --- | --- | --- |
| CC(C)N1C(=O)c2ccccc2[C@](C)(C(=O)NC2CC2)[C@@H]1c1ccc(CO)cc1 | 1.58 | 0.875 | -0.118 | 0.803 | 1.12 | 0.507 | 0.378 | 0.0517 | 0.497 | 1.34 (inactive) | 0.204 | -0.997 (inactive) | -0.723 (inactive) | 0.118 (inactive) | 0.957 (inactive) | -0.166 | -0.2 | 1.11 | 0.74 | 0.889 |
| CCOC1=C2C(c3ccc(C)cc3)N(S(=O)(=O)c3ccc(C)cc3)CC2n2c(=O)n(-c3ccccc3)c(=O)n2C1 (stereo not given) | 0.229 | 1.16 | 0.206 | 0.933 | 0.876 | 0.747 | 0.374 | 0.53 | 0.755 | 1.09 (inactive) | 0.323 | -0.576 (inactive) | 1.11 (inactive) | 0.0331 (inactive) | 0.0749 (inactive) | 1.09 | 0.0135 | 0.301 | 0.254 | 0.254 |
| C=CCC(OC(C)=O)[C@@H]1[C@@H](N(Cc2cc3ccccc3o2)C(=O)c2cccc3ccccc23)c2cc(OCCCO)ccc2N1C(=O)Cc1ccc(OC)cc1 (stereo not given in full) | 0.305 | -0.328 | -0.109 | 0.412 | 1.02 | 0.78 | -0.529 | 0.339 | 0.637 | 0.48 (inactive) | 0.235 | -1.1 (inactive) | 0.0686 (inactive) | 0.279 (inactive) | 0.496 (inactive) | -0.0552 | -0.0804 | 0.175 | 0.138 | 1.16 |
| O=C(CS)NCCCCCNC(=O)[C@H]1C[C@H]2C(=O)N[C@@H](Cc3ccccc3)C(=O)N2[C@H]1c1cccc(OCCO)c1 | 2.51 | 1.16 | 0.181 | 0.748 | 1.37 | 1.77 | 1.17 | 1.45 | 0.788 | -2.3 (inactive) | 0.306 | -0.178 (inactive) | -0.388 (inactive) | 0.696 (inactive) | -0.0595 (inactive) | -0.304 | 0.0439 | 0.88 | 0.822 | 1.83 |
| COCCOC(=O)N1C(=O)[C@@]2(c3cc(C#CCCO)ccc31)[C@H](c1ccc(O)cc1)N1[C@H](c3ccccc3)[C@H](c3ccccc3)OC(=O)[C@H]1[C@@H]2C(=O)N1CCCCCCC1 | 2.4 | 1 | 0.855 | 0.771 | 1.43 | 1.6 | -0.183 | 1.21 | 1.06 | -0.179 (inactive) | 0.799 | -0.883 (inactive) | -0.569 (inactive) | 0.568 (inactive) | -0.268 (inactive) | 0.825 | 0.62 | 0.705 | 0.667 | 1.65 |
| COC(=O)[C@@]1(Cc2ccc(F)cc2)[C@H]2c3cc(C(=O)N4CCCC4)n(CCc4ccc(OC)c(Br)c4)c3C[C@H]2CN1C(=O)c1ccccc1 | 2.45 | 1.22 | 1.32 | 0.831 | 1.08 | -0.705 | -1.58 | 0.265 | 1.38 | -0.0863 (inactive) | 0.375 | -3.82 (inactive) | 0.839 (inactive) | 0.0109 (inactive) | -1.14 (inactive) | 2.46 | 0.431 | 0.17 | 0.858 | -0.328 |
| CC1(C)C(=O)C(c2ccccc2)=C2CN3C(=O)N(CCc4ccccc4)C(=O)C3(Cc3ccccc3)C=C21 (stereo not given) | 0.323 | 1.14 | 0.369 | 0.119 | 0.552 | -0.492 | 0.19 | -0.378 | 1.03 | 0.245 (inactive) | 0.114 | -1.13 (inactive) | -0.741 (inactive) | 0.576 (inactive) | 0.15 (inactive) | 0.982 | 0.134 | 0.736 | -0.244 | -1.07 |
| CS(=O)(=O)CCOC(=O)C1=CC(c2ccc(CO)cc2)=CC(c2cccs2)N(Cc2cccc(OC(F)(F)F)c2)C=C1C(=O)OCCS(C)(=O)=O (stereo not given) | 0.419 | 0.969 | 0.513 | 1.01 | 1.21 | 0.0903 | 1.91 | 0.836 | 0.929 | -1.86 (inactive) | 0.104 | -3.67 (inactive) | 0.676 (inactive) | 0.695 (inactive) | -2.12 (inactive) | 1.72 | 0.0047 | 1.45 | 0.543 | 0.75 |
| COC(=O)[C@@]1(Cc2ccc(F)cc2)[C@H]2c3cc(C(=O)N(C)C)n(CCc4c[nH]c5ccc(OC)cc45)c3C[C@H]2CN1C(=O)c1ccccc1 | -0.0359 | 1.25 | 0.827 | 1.04 | -0.49 | -1.09 | -1.79 | -1.41 | 1.37 | 0.158 (inactive) | 0.325 | -3.84 (inactive) | 1.41 (inactive) | 1.54 (inactive) | 0.883 (inactive) | 1.18 | 0.351 | 1.03 | 1.31 | -1.11 |
| CC(C)C(CO)N1C(=O)[C@@H]2[C@H]3C(=O)OCC=C[C@H]3OC23C=CCN(c2ccc4ccccc4c2)C(=O)[C@@H]13 (stereo not given in full) | -0.151 | -1.29 | -0.493 | -0.581 | -0.851 | -1.18 | 0.742 | -0.842 | -0.328 | -0.194 (inactive) | -0.0522 | -0.372 (inactive) | 2.05 (inactive) | 0.732 (inactive) | 0.755 (inactive) | -0.818 | -0.179 | -0.905 | -2.07 | -0.506 |
